# Screens from PubChem.
# A selection: hits, their analogues and other compounds. The true share with any hit is near 4%.
# GDH-TPI counter-1 = GDH-TPI coupling enzyme inhibitors, primary screen, artefact control for M. tuberculosis FBA inhibitor project, biochemical, absorbance, full deck; GDH-TPI coupled enzyme counterscreen, NADH absorbance; inhibition, % at 4.8 µM; 360,000 compounds, 1.2% hits; AID 588335, 2011;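 note: 0% = DMSO wells and 100% = wells lacking the enzyme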
# CCHF vOTU inh = CCHFV vOTU protease inhibitors, primary screen, biochemical, Pep-AMC substrate, fluorescence; Crimean-Congo hemorrhagic fever virus L polyprotein viral ovarian tumor (vOTU) protease …; inhibition, % at 11.5 µM; 370,000 compounds, 0.55% hits; AID 651958, 2012; note: 0% = vehicle wells with enzyme and 100% = no enzyme wells
# FBA Mtb inh = Mtb FBA enzyme inhibitors, primary screen, biochemical, fluorescence, strain H37Rv; purified M. tuberculosis FBA, fluorescence read-out; Fructose-bisphosphate aldolase (Mycobacterium tuberculosis (strain ATCC 25618 / H37Rv)), …; inhibition, % at 1 µM; 360,000 compounds, 2.3% hits; in the data active = inhibition above about 27%;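 note: 0% = vehicle and 100% = reference inhibitor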
# Target sequence (P9WQA3 whole entry, looked up): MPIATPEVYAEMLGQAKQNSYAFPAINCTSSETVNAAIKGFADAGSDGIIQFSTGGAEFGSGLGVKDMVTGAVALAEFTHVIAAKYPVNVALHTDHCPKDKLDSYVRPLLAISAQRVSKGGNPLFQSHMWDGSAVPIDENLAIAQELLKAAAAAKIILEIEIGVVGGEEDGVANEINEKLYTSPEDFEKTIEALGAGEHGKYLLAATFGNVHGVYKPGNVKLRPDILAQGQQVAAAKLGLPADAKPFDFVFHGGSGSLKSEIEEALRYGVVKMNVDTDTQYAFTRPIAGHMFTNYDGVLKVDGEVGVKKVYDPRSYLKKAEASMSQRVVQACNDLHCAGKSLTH
# MazEF act = activators of E. coli MazEF toxin-antitoxin RNase, primary screen, biochemical, fluorescence, uHTS; Endoribonuclease toxin MazF (Escherichia coli (strain K12)), P0AE70; FAM/BHQ RNA-DNA oligo cleavage fluorescence, 5 h; activation, % at 20 µM; 350,000 compounds, 0.32% hits; AID 504720, 2011; in the data active = activation above about 50%
# Target sequence (P0AE70 whole entry, looked up): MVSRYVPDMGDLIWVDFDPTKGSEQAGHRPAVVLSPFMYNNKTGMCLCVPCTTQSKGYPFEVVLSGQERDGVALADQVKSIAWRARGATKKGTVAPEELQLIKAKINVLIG
# Mtb bLac sens = beta-lactam sensitization of Mtb H37Rv, H37Rv. M. tuberculosis H37Rv growth with meropenem, percent inhibition. inhibition, % at 25 µM. 330,000 compounds, 0.27% hits; call rule not given here;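 note: growth measured after seven days incubation then overnight dye step; 0% = bacteria only wells and 100% = bacteria with antibiotic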
# Mtb FBA confirm = M. tuberculosis aldolase blockers, biochemical, fluorescence, strain H37Rv, confirmation | 5,600 compounds, 78% hits | inhibition, % at 1 µM | shares compounds with FBA Mtb inh | purified M. tuberculosis FBA, fluorescence read-out; in the data active = inhibition above about 27%;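 note: 0% = vehicle wells and 100% = reference inhibitor wells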
# GDH-TPI counter-2 = GDH-TPI coupling enzyme inhibitors, artefact control for M. tuberculosis FBA inhibitor project, biochemical, fluorescence, high throughput; AID 652141, 2013; GDH-TPI coupled enzyme counterscreen; shares compounds with FBA Mtb inh; inhibition, % at 1 µM; 5,600 compounds, 81% hits; in the data active = inhibition above about 10%
# * = called active by the depositor; . = not tested or not shown; + = active, no number. Cut-off read from the data, not from the text of the source, unless noted: active = inhibition above about 30%; inactive = the rest.
SMILES,GDH-TPI counter-1,CCHF vOTU inh,FBA Mtb inh,MazEF act,Mtb bLac sens,Mtb FBA confirm,GDH-TPI counter-2
COc1ccccc1C(CCN(Cc1cccs1)C(C)=O)c1ccco1 (stereo not given),1.2,10.9,-4.5,-9.5,9.3,.,.
CCNC(=O)Nc1ccc2c(c1)C(=O)N(C)[C@H]1CC[C@@H](CC(=O)NCCN3CCCC3)O[C@@H]1CO2,.,-4.5,.,.,.,.,.
Cc1ccc(-c2cc(C(=O)NN=Cc3sccc3C)[nH]n2)cc1C,.,6.5,.,.,.,.,.
Cn1c(=O)c2cc(NC(=O)CCc3cccc(Cl)c3)ccc2n1Cc1cccc(C(F)(F)F)c1,-3.5,9.9,36.7*,.,.,95.6*,84.3*
O=C(OC12CCCN(C1)/C(=C/c1ccc(Cl)cc1)C2)c1ccno1 (stereo not given),.,-8.2,.,.,.,.,.
Cc1ccc(C)c(/C=N/n2cc(-c3ccccc3)[nH]c2=S)c1,1.2,4.8,43.4*,9.4,1.2,+,+
CC1(C)CC(N2CCCC2)=CC(=[N+]2CCCCC2)C1,29.1,19.4,-1.9,-4.9,-8.0,.,.
CCOC(=O)[C@@]12CCC3=C1N(CCC3)C(=O)[C@H](CC(=O)NCc1cccs1)C2,.,-1.3,.,.,.,.,.
O=C(O)/C=C\C(=O)Nc1ccccc1C(=O)NCc1ccccc1,10.4,-8.6,52.4*,-2.8,0.8,-5.4,-3.1
COCCCN1CN(S(=O)(=O)c2ccc(C)cc2C)c2nc3ccccc3nc21,31.9*,0.8,28.2*,-9.3,18.7,70.6*,68.8*
Cc1ccc2c(c1)N(CCCC(=O)N(C)Cc1ccc(F)cc1)C(=O)CO2,.,3.9,.,.,.,.,.
COC(=O)c1ccc(C(=O)OC)c(NS(=O)(=O)c2ccc(NC(C)=O)cc2)c1,4.1,-67.7,33.5*,1.2,1.1,71.2*,62.1*
COc1ccc(CCNc2oc(-c3ccco3)nc2C#N)cc1,9.0,-28.2,53.9*,-5.3,30.0,144.7*,133.5*
c1ccc(-n2cc(CN3CCC(N4CCOCC4)CC3)c(-c3ccc4c(c3)OCO4)n2)cc1,11.2,-6.2,36.4*,2.8,-2.6,54.6*,65.5*
Cc1c(C)c2cc(Cl)c(OCC(=O)N3C[C@H]4C[C@@H](C3)c3cccc(=O)n3C4)cc2oc1=O,9.8,-4.7,8.7,14.9,-4.5,.,.
CC(=O)CSc1nc(-c2ccccc2)c(-c2ccccc2)o1,4.5,-9.2,50.2*,-7.9,5.8,61.0*,43.5*
O=C(CCn1nnc(-c2cccs2)n1)N1CCOCC1,.,-0.4,.,.,.,.,.
CC(=O)CC[C@@H]1CC[C@]2(CCCN(S(=O)(=O)c3ccccc3)C2)O1,.,1.3,.,.,.,.,.
Cc1ccc(S(=O)(=O)Oc2ccc(C3C4=C(CCCC4=O)N(CCC(=O)O)C4=C3C(=O)CCC4)cc2Cl)cc1,-1.4,-117.1,109.8*,-12.3,-0.3,-2.3,-6.7
O=C(OCc1ccc(Br)cc1F)c1cc2ccccc2oc1=O,9.7,-14.1,66.6*,-5.2,56.6,191.4*,153.2*
O=C(N/N=C/c1ccc([N+](=O)[O-])o1)c1ccc2c(c1)OCO2,22.8,10.6,1.6,4.2,99.9,.,.
O=C(CN1C(=O)c2cccc3cccc(c23)C1=O)N1CCCCCC1,26.8,-4.4,33.0*,0.6,-5.0,96.1*,85.3*
Nc1cccc2cccc([N+](=O)[O-])c12,12.4,2.4,2.4,-5.0,.,.,.
O=C(CN1CCN(S(=O)(=O)c2ccccc2)CC1)NC(=O)NCc1ccccc1,0.4,12.9,-1.6,28.1,-2.0,.,.
CC1(C)Cc2c(c(-c3ccccc3)[nH]c(=O)c2C#N)CS1,24.5,5.0,29.2*,-2.5,6.2,44.2*,50.4*
SMILES,GDH-TPI counter-1,CCHF vOTU inh,FBA Mtb inh,MazEF act,Mtb bLac sens,Mtb FBA confirm,GDH-TPI counter-2
Cc1ccc(-c2nc3cc(N)ccc3o2)cc1Br,9.4,-6.0,1.1,-3.1,12.3,.,.
CCCCOc1cccc(C(=O)Nc2ccc(S(=O)(=O)Nc3cc(C)on3)cc2)c1,-8.9,3.9,-4.0,0.1,-6.1,.,.
O=C(O)C(Oc1ccc2ccccc2c1)c1ccccc1 (stereo not given),-4.6,1.5,3.3,-0.9,-8.1,.,.
Nc1ccc(-c2nc3ccc(-c4nc5ccccc5o4)cc3[nH]2)cc1,57.4*,-13.3,84.3*,1.9,94.4,36.4*,24.5*
COC(=O)c1cc2c(c3c4cc(C)ccc4n(S(=O)(=O)c4cccc(C)c4)c13)C(=O)N(Cc1ccc(N(C)C)cc1)C2,.,7.2,.,.,.,.,.
O=S(=O)(NCc1ccc2c(c1)OCO2)c1ccc(F)c(F)c1,-5.6,-3.5,-0.5,-4.6,0.6,.,.
COc1ccc2oc(=O)c(C(=O)N3CCN(C(=O)c4ccco4)CC3)cc2c1,1.5,-46.9,34.4*,0.9,-7.4,114.8*,76.4*
Cc1ccc(NC(=O)c2cc(F)c(F)cc2Cl)nc1,-0.6,-2.3,82.2*,2.6,-7.4,135.9*,124.5*
O=c1[nH]c2cc3c(cc2cc1C(c1nnnn1C1CCCC1)N1CCSCC1)OCCO3 (stereo not given),16.2,-29.1,30.6*,6.2,-9.1,143.8*,91.3*
COC(=O)C1=CN(Cc2ccc(OC)c(OC)c2)C=C(C(=O)OC)C1c1cccc(O)c1,19.2,-168.5,110.5*,4.0,-9.1,109.4*,81.7*
CCC(=O)Nc1nc2n(n1)C(c1ccc(OC)cc1)C=C(c1ccccc1)N2 (stereo not given),.,.,.,.,3.3,.,.
CN1CCN(C(=O)c2ccc3ccccc3c2)CC1,4.4,2.7,1.6,6.8,-2.9,.,.
O=C(OCC(=O)N1CCCCCC1)c1cccc(Cl)c1,1.0,3.0,-2.0,4.4,10.1,.,.
Cc1cccc(-c2cccc3c4c([nH]c23)[C@@H]2C[C@H](N(C)C(=O)c3ccccc3F)[C@H]([C@H](C)O)CN2CC4)c1,.,10.4,.,.,.,.,.
COc1cc2cc(C(c3nnnn3Cc3ccc(F)cc3)N3CCCCCC3)c(=O)[nH]c2cc1OC (stereo not given),22.5,.,49.0*,2.2,-7.7,-1.6,-2.1
O=C(C1CCN(c2cncnc2)CC1)N1CCCC1,.,-0.1,.,.,.,.,.
Cc1cc(=O)oc2cc(OCC(=O)OCC(=O)NC(C)C)ccc12,12.6,-26.0,48.2*,10.4,-7.7,106.9*,84.9*
NC(=O)c1nsc(C(=O)N(c2ccccc2F)C(C(=O)NCc2ccc(F)cc2)c2ccc(O)cc2)c1N (stereo not given),2.3,-47.9,35.1*,8.2,-0.2,144.6*,106.8*
COc1cc2[nH]c(=S)nc(NCC3CCCO3)c2cc1OC (stereo not given),22.4,-0.9,75.2*,8.0,-1.9,83.5*,60.6*
CCOC(=O)c1n[nH]n(-c2cc(Cl)cc(Cl)c2)c1=O,-2.2,-4.4,2.3,-2.8,29.6,.,.
Cc1cc(=O)oc2cc(OCC(=O)NCCCN3CCCC3=O)ccc12,10.1,-0.8,17.9,10.0,2.3,.,.
COC(=O)[C@]1(Cc2ccccc2)NC=C(C(=O)c2ccccc2)[C@@H]1c1cccs1,.,-2.6,.,.,.,.,.
N#CCC(=O)Nc1ccc(C(=O)NCc2ccccn2)cc1,-0.6,5.7,27.0*,-2.5,0.4,114.0*,72.4*
